Measured values as given in the supplement of paper PMC9694430.
Where a name gives a salt, the structure may show the parent alone.

Tested on: LOC_OS05G30820-cb001
Assay: thermal shift delta Tm vs DMSO control; higher = stronger stabilization (binding)
Settings: 12.5 µM; protein concentration 2 µM
Method in brief: (§1)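 Compounds dissolved in DMSO were added to purified rice kinase domain constructs, which had been expressed in E. coli, for differential scanning fluorimetry. Each well held 19.5 μl of 2 μM kinase in 100 mM potassium phosphate pH 7.5, 150 mM NaCl, 10% glycerol and 5 × SYPRO Orange. Fluorescence was followed from 25°C to 95°C at a rate of 0.05°C/s. Shifts in Boltzmann-fitted melting temperature are triplicate means relative to DMSO-only protein.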

Row | SMILES | thermal shift delta Tm [°C]
1 | CC(C)(C)c1cnc(CSc2cnc(NC(=O)C3CCNCC3)s2)o1 | 0.47
2 | CN(C)C/C=C/C(=O)Nc1cc2c(Nc3ccc(F)c(Cl)c3)ncnc2cc1O[C@H]1CCOC1 [Afatinib (BIBW2992) Dimaleate] | 0.24
3 | O=C1c2c(O)cc(O)cc2OC(c2ccc(O)c(O)c2)C1O (centres undefined) [Taxifolin (Dihydroquercetin)] | 0.75
4 | CCN(CC)CCNC(=O)c1c(C)[nH]c(/C=C2\C(=O)Nc3ccc(F)cc32)c1C [Sunitinib Malate] | 0.86
5 | COc1cc(Nc2ncc(F)c(Nc3ccc4c(n3)N(COP(=O)(O)O)C(=O)C(C)(C)O4)n2)cc(OC)c1OC [Fostamatinib (R788)] | 2.2
6 | CC(C)(C)c1nc(-c2ccc(NC(=O)Nc3cccc(C(F)(F)F)c3)c3ccccc23)c2c(N)nccn12 [kira6] | 0.66
7 | CNC(=O)c1cc(Oc2ccc(NC(=O)Nc3ccc(Cl)c(C(F)(F)F)c3)cc2)ccn1 [Sorafenib Tosylate] | 0.5
8 | CC(=O)Nc1nc(C)c(-c2ccc(Cl)c(S(=O)(=O)NCCO)c2)s1 | 0.4
9 | CCc1nc(-c2cccc(C)c2)c(-c2ccnc(NC(=O)c3ccccc3)c2)s1 | 0.63
10 | C[C@@]1(C(=O)Nc2ccc(F)nc2)CCCN1c1nc(Nc2cc(C3CC3)n[nH]2)c2cccn2n1 | 0.52
11 | COc1ccc(Cl)cc1NC(=O)Nc1cc(C)nc2ccccc12 | 0.46
12 | C=CC(=O)Nc1cccc(Nc2nc(Nc3ccc(OCCOC)cc3)ncc2F)c1 | 1.06
13 | CC(C)c1c2cc(-c3ccnc(NC4CCC(NC5CCOCC5)CC4)n3)ccc2nn1C (centres undefined) | 0.45
14 | C[C@H]1CNC(=O)c2cnn3ccc(nc23)N[C@H](C)c2cc(F)ccc2O1 | 0.11
15 | Cn1cc(-c2ccc3c(c2)CCN3C(=O)Cc2cccc(C(F)(F)F)c2)c2c(N)ncnc21 | 0.78
16 | Cn1c(=O)c(F)c(Nc2ccc(I)cc2F)c2c(=O)n(C[C@@H](O)CO)cnc21 | 0.72
17 | CNC(=O)c1cccc(-c2ccc3c(N4CCOC[C@@H]4C)nc(N4CCOC[C@@H]4C)nc3n2)c1 [Vistusertib (AZD2014)] | 0.67
18 | Cc1nc(Nc2cnn(C3CCNCC3)c2)nc2c1N(C)C(=O)c1cc3ccccc3cc1N2C | 0.47
19 | COc1cc2/c(=N/c3ccc(Br)cc3F)nc[nH]c2cc1OCC1CCN(C)CC1 [Vandetanib (ZD6474)] | 0.52

Row | SMILES | thermal shift delta Tm [°C]
20 | CCn1c(C(=O)N(C2CC2)C2CC2)cc2c3c(ncn3C)c(Nc3cc(C)n(C)n3)nc21 | 0.47
21 | OCCn1cc(-c2cnc3nnn(Cc4ccc5ncccc5c4)c3n2)cn1 | 0.46
22 | N#CC[C@H](C1CCCC1)n1cc(-c2ncnc3[nH]ccc23)cn1 | 0.76
23 | CCn1nc(C2CCN(C(=O)CCO)CC2)nc1-c1cnc(N)c(-c2nnc(C(C)(C)C)o2)n1 | 0.58
24 | CC(C)(C)c1cc(NC(=O)Nc2ccc(Oc3ccnc4[nH]c(=O)cnc34)cc2F)n(-c2ccccc2)n1 | 0.39
25 | CO[C@H]1CC[C@H](N2C(=O)CNc3ncc(-c4ccc(C(C)(C)O)nc4)nc32)CC1 | 0.29
26 | CC[C@@H]1C(=O)N(C)c2cnc(Nc3ccc(C(=O)N[C@H]4CC[C@H](N5CCN(CC6CC6)CC5)CC4)cc3OC)nc2N1C(C)C [Volasertib (BI 6727)] | 0.58
27 | COc1ccc2c(c1)[C@]1(C[C@H]1c1ccc3c(/C=C/c4ccc(CN5C[C@@H](C)O[C@@H](C)C5)cc4)n[nH]c3c1)C(=O)N2 | -0.63
28 | O=C(Nc1nc2cccc(-c3ccc(CN4CCS(=O)(=O)CC4)cc3)n2n1)C1CC1 [Filgotinib (GLPG0634)] | 0.46
29 | CCn1c(-c2nonc2N)nc2c(C#CC(C)(C)O)ncc(OC[C@H]3CCCNC3)c21 | 0.49
30 | Cc1cnc(Nc2ccc(OCCN3CCCC3)cc2)nc1Nc1cccc(S(=O)(=O)NC(C)(C)C)c1 | 0.92
31 | Cc1cc(Nc2cc(N3CCN(C)CC3)nc(/C=C/c3ccccc3)n2)n[nH]1 [ENMD-2076 L-(+)-Tartaric acid] | 1.55
32 | CC#CC(=O)N1CC[C@@H](n2c(=O)n(-c3ccc(Oc4ccccc4)cc3)c3c(N)ncnc32)C1 [ONO-4059 (GS-4059) hydrochloride] | 0.41
33 | CCN1CCN(Cc2ccc(Nc3ncc(F)c(-c4cc(F)c5nc(C)n(C(C)C)c5c4)n3)nc2)CC1 | 0.2
34 | CN(C)C[C@@H]1CCn2cc(c3ccccc32)C2=C(C(=O)NC2=O)c2cn(c3ccccc23)CCO1 | 0.63
35 | CN1CCN(Cc2ccc(NC(=O)Nc3ccc(Oc4ccnc(N)n4)cc3)cc2C(F)(F)F)CC1 | 0.74
36 | O=C(NOCCO)c1ccc2cncn2c1Nc1ccc(I)cc1F | 0.54
37 | CCCCCCCCCCCCc1ccc(S(=O)(=O)Nc2nncs2)cc1 | 0.45

Tested on: LOC_OS05G43570-cb004
Assay: as above
Settings: 12.5 µM; protein concentration 2 µM
Method in brief: as §1

Row | SMILES | thermal shift delta Tm [°C]
38 | CC(C)(C)c1cnc(CSc2cnc(NC(=O)C3CCNCC3)s2)o1 | 0.31
39 | CN(C)C/C=C/C(=O)Nc1cc2c(Nc3ccc(F)c(Cl)c3)ncnc2cc1O[C@H]1CCOC1 [Afatinib (BIBW2992) Dimaleate] | 0.46
40 | O=C1c2c(O)cc(O)cc2OC(c2ccc(O)c(O)c2)C1O (centres undefined) [Taxifolin (Dihydroquercetin)] | -0.08
41 | CCN(CC)CCNC(=O)c1c(C)[nH]c(/C=C2\C(=O)Nc3ccc(F)cc32)c1C [Sunitinib Malate] | 0.2
42 | COc1cc(Nc2ncc(F)c(Nc3ccc4c(n3)N(COP(=O)(O)O)C(=O)C(C)(C)O4)n2)cc(OC)c1OC [Fostamatinib (R788)] | 0.38
43 | CC(C)(C)c1nc(-c2ccc(NC(=O)Nc3cccc(C(F)(F)F)c3)c3ccccc23)c2c(N)nccn12 [kira6] | 3.12
44 | CNC(=O)c1cc(Oc2ccc(NC(=O)Nc3ccc(Cl)c(C(F)(F)F)c3)cc2)ccn1 [Sorafenib Tosylate] | 1.5
45 | CC(=O)Nc1nc(C)c(-c2ccc(Cl)c(S(=O)(=O)NCCO)c2)s1 | 0.87
46 | CCc1nc(-c2cccc(C)c2)c(-c2ccnc(NC(=O)c3ccccc3)c2)s1 | -0.08
47 | C[C@@]1(C(=O)Nc2ccc(F)nc2)CCCN1c1nc(Nc2cc(C3CC3)n[nH]2)c2cccn2n1 | 0.32
48 | COc1ccc(Cl)cc1NC(=O)Nc1cc(C)nc2ccccc12 | 0.5
49 | C=CC(=O)Nc1cccc(Nc2nc(Nc3ccc(OCCOC)cc3)ncc2F)c1 | 1.03
50 | CC(C)c1c2cc(-c3ccnc(NC4CCC(NC5CCOCC5)CC4)n3)ccc2nn1C (centres undefined) | 0.57
51 | C[C@H]1CNC(=O)c2cnn3ccc(nc23)N[C@H](C)c2cc(F)ccc2O1 | 0.56
52 | Cn1cc(-c2ccc3c(c2)CCN3C(=O)Cc2cccc(C(F)(F)F)c2)c2c(N)ncnc21 | 0.46
53 | Cn1c(=O)c(F)c(Nc2ccc(I)cc2F)c2c(=O)n(C[C@@H](O)CO)cnc21 | 1.08
54 | CNC(=O)c1cccc(-c2ccc3c(N4CCOC[C@@H]4C)nc(N4CCOC[C@@H]4C)nc3n2)c1 [Vistusertib (AZD2014)] | 0.5
55 | Cc1nc(Nc2cnn(C3CCNCC3)c2)nc2c1N(C)C(=O)c1cc3ccccc3cc1N2C | 0.33
56 | COc1cc2/c(=N/c3ccc(Br)cc3F)nc[nH]c2cc1OCC1CCN(C)CC1 [Vandetanib (ZD6474)] | -0.25

Row | SMILES | thermal shift delta Tm [°C]
57 | CCn1c(C(=O)N(C2CC2)C2CC2)cc2c3c(ncn3C)c(Nc3cc(C)n(C)n3)nc21 | 0.51
58 | OCCn1cc(-c2cnc3nnn(Cc4ccc5ncccc5c4)c3n2)cn1 | 0.28
59 | N#CC[C@H](C1CCCC1)n1cc(-c2ncnc3[nH]ccc23)cn1 | 1.05
60 | CCn1nc(C2CCN(C(=O)CCO)CC2)nc1-c1cnc(N)c(-c2nnc(C(C)(C)C)o2)n1 | 0.43
61 | CC(C)(C)c1cc(NC(=O)Nc2ccc(Oc3ccnc4[nH]c(=O)cnc34)cc2F)n(-c2ccccc2)n1 | 0.48
62 | CO[C@H]1CC[C@H](N2C(=O)CNc3ncc(-c4ccc(C(C)(C)O)nc4)nc32)CC1 | 0.48
63 | CC[C@@H]1C(=O)N(C)c2cnc(Nc3ccc(C(=O)N[C@H]4CC[C@H](N5CCN(CC6CC6)CC5)CC4)cc3OC)nc2N1C(C)C [Volasertib (BI 6727)] | 0.4
64 | COc1ccc2c(c1)[C@]1(C[C@H]1c1ccc3c(/C=C/c4ccc(CN5C[C@@H](C)O[C@@H](C)C5)cc4)n[nH]c3c1)C(=O)N2 | 0.5
65 | O=C(Nc1nc2cccc(-c3ccc(CN4CCS(=O)(=O)CC4)cc3)n2n1)C1CC1 [Filgotinib (GLPG0634)] | 0.12
66 | CCn1c(-c2nonc2N)nc2c(C#CC(C)(C)O)ncc(OC[C@H]3CCCNC3)c21 | 1.47
67 | Cc1cnc(Nc2ccc(OCCN3CCCC3)cc2)nc1Nc1cccc(S(=O)(=O)NC(C)(C)C)c1 | 0.64
68 | Cc1cc(Nc2cc(N3CCN(C)CC3)nc(/C=C/c3ccccc3)n2)n[nH]1 [ENMD-2076 L-(+)-Tartaric acid] | 0.7
69 | CC#CC(=O)N1CC[C@@H](n2c(=O)n(-c3ccc(Oc4ccccc4)cc3)c3c(N)ncnc32)C1 [ONO-4059 (GS-4059) hydrochloride] | 0.2
70 | CCN1CCN(Cc2ccc(Nc3ncc(F)c(-c4cc(F)c5nc(C)n(C(C)C)c5c4)n3)nc2)CC1 | 0.41
71 | CN(C)C[C@@H]1CCn2cc(c3ccccc32)C2=C(C(=O)NC2=O)c2cn(c3ccccc23)CCO1 | 0.63
72 | CN1CCN(Cc2ccc(NC(=O)Nc3ccc(Oc4ccnc(N)n4)cc3)cc2C(F)(F)F)CC1 | 1.72
73 | O=C(NOCCO)c1ccc2cncn2c1Nc1ccc(I)cc1F | 0.3
74 | CCCCCCCCCCCCc1ccc(S(=O)(=O)Nc2nncs2)cc1 | 0.64
